Sensor-assay potency score (higher = more potent) data for 21 sequences are collected here from the OligoGym collection.
Further: reference of the scale not given here.

For one test, the target named is ZDHHC4. As to the kind of experiment: pooled miR-30 sensor sort-seq; sequence = guide strand. The settings on record: shRNA.
Consider ATACAGGACAAACAACAGGTAG, for which the sensor-assay potency score (higher = more potent) is -1.34.

With TAAATCTGACATCACCACCAAG, the sensor-assay potency score (higher = more potent) was -0.923.

For the sequence ATCTCTTGAAGGTTGCTCCGAA, the sensor-assay potency score (higher = more potent) is -0.154.

TTGGAAACATCACTTCATCAAA yielded a sensor-assay potency score (higher = more potent) of -1.15.

In the case of TACTGAATAAGAAAGACCGTGT, the sensor-assay potency score (higher = more potent) is 0.745.

TTTGCTTTTGTTATAATGCCAG came in with a sensor-assay potency score (higher = more potent) of -0.404.

The sequence TACAGGACAAACAACAGGTAGC registered a sensor-assay potency score (higher = more potent) of -0.502.

TAAACGGGAACTACAGCTCAAA: the sensor-assay potency score (higher = more potent) was -0.745.

Turning to TTGCTTTTGTTATAATGCCAGG, the sensor-assay potency score (higher = more potent) is -1.32.

Regarding TAGAAAGATCTCTTGAAGGTTG, the sensor-assay potency score (higher = more potent) turned out to be 0.193.

For TTATACAGGAAAATATCTGTGC, the sensor-assay potency score (higher = more potent) stood at 0.584.

Turning to TACCACTCGTTAGTAGTCTGGT, the sensor-assay potency score (higher = more potent) was -0.0383.

For the next test, the target named is ZDHHC6. The test is described as above. The settings on record: shRNA.
Regarding TATTCTTGAAACACCTTCTATA, the sensor-assay potency score (higher = more potent) was -0.715.

The sequence TTGGTAACCACAACAGTTGTTG registered a sensor-assay potency score (higher = more potent) of -0.394.

The sequence TTCTGCAGTGATGTGAACGTGG yielded a sensor-assay potency score (higher = more potent) of 0.312.

AACTGTTCTATTGTTAAGCTGT: the sensor-assay potency score (higher = more potent) was -0.493.

In the case of TGAAATTCACACTTCCTCCAGT, the sensor-assay potency score (higher = more potent) is -0.0351.

For TTATTCTTGAAACACCTTCTAT, the sensor-assay potency score (higher = more potent) is -0.81.

Take TTTGTCTCCATATAACCAGTAT: the sensor-assay potency score (higher = more potent) was -0.758.

As to TTCTTGTAGATTTTCAAACTTG, the sensor-assay potency score (higher = more potent) is -0.053.

The sequence TCTTCTATTACTTTATAGCGAA came in with a sensor-assay potency score (higher = more potent) of -0.958.
